Screening data from PubChem BioAssay.
TDP1 cell CPT – qHTS for Inhibitors of human tyrosyl-DNA phosphodiesterase 1 (TDP1): qHTS in cells in presence of CPT; 420,000 tested, 12% active; chicken DT40 Tdp1-/-;hTDP1 cells + 20 nM CPT, ATP luminescence, 48 h; Potency, µM (highest dose often 46.2 µM), inactives show at the highest dose activity change, negative = growth inhibition, hits mostly inhibitors; note: potency is the fitted concentration of half-maximal effect; nearly all actives have a fitted effect of over 55% in size
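Cell growth measured by CellTiter-Glo luminescence after a minimum 48 h, 37 C compound exposure with 20 nM CPT in Tdp1-knockout DT40 cells stably expressing hTDP1, seeded 400/well; qHTS titration format.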
TDP1 cell noCPT – qHTS for Inhibitors of human tyrosyl-DNA phosphodiesterase 1 (TDP1): qHTS in cells in absence of CPT; 420,000 tested, 15% active; Potency, µM (series often up to 46.2 µM), for the others: at the top dose activity change, negative = growth inhibition, most hits filed as inhibitors; DT40 Tdp1-/- hTDP1 cells, no CPT, ATP luminescence, 48 h; note: potency is the fitted concentration of half-maximal effect; nearly all actives have a fitted effect of over 55% in size
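DT40 Tdp1-/-;hTDP1 cells, no CPT (DMSO vehicle only), 400 cells/well; compounds pin-transferred; ≥48 hr, 37 °C; CellTiter-Glo 30 min RT dark, luminescence read.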
HT1080-NT tox – qHTS for induction of synthetic lethality in tumor cells producing 2HG: qHTS for the HT-1080-NT fibrosarcoma cell line; 360,000 tested, 1.6% active; AID 686970, 2013; Potency, µM (doses to about 46.1 µM), for the others: at the top dose activity, negative = less viability, most hits filed as cytotoxic; HT-1080-NT fibrosarcoma viability, CellTiter-Glo ATP luminescence, 48 h;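 note: NT is the 2HG producing partner of a matched IDH1 knockdown line; potency is the fitted concentration of half-maximal effect; 0% = DMSO-treated cells and -100% = media-only wells without cells; nearly all actives have a fitted effect of over 55% in size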
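HT-1080-NT; 750 cells/well; 5% FBS RPMI; 48 h compound, 37 degrees C; CellTiter-Glo luminescence; curve fitting and curve-class assignment.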
IL-1B inflam inh – qHTS for Inhibitors of Inflammasome Signaling: IL-1-beta AlphaLISA Primary Screen. THP-1 LPS/ATP IL-1B secretion, AlphaLISA, 16 h; active compounds read low. activity change, % at 57.5 µM. 360,000 tested, 4.7% active. AID 743279, 2014; in the data active = activity change below about -50%; inconclusive = mostly about -30% to -49%
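Secreted IL-1B measured by AlphaLISA bead assay after 16 h compound exposure of THP-1 cells; compounds (final up to 57.5 uM) added 1 h before LPS (250 ng/mL) and ATP (1.25 mM) stimulation; lower signal means less secretion.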
ELG1 repair inh – qHTS screen for small molecules that inhibit ELG1-dependent DNA repair in human embryonic kidney (HEK293T) cells expressing luciferase-tagged ELG1; HEK293T ELG1-luciferase reporter, luminescence, 16 h; DNA damage induced by 5-fluorouridine; Potency, µM (highest dose often 46.1 µM), inactives show top-dose activity change, negative = inhibition, usual class: inhibitors; 330,000 tested, 2.3% active; AID 504467, 2011; note: potency is the fitted concentration of half-maximal effect; nearly all actives have a fitted effect of over 55% in size
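Cells (2,000 per well) received 5-fluorouridine plus test compound or DMSO and were incubated 16 hr at 37 °C, 5% CO2. Luciferase activity was read by luminescence 30 min after ONE-Glo addition; signal suppression marked inhibition of damage-induced ELG1 function.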
HT1080 IDH1KD tx – qHTS for induction of synthetic lethality in tumor cells producing 2HG: qHTS for the HT-1080-IDH1KD cell line; 360,000 tested, 2% active; HT-1080 IDH1 knockdown viability, ATP luminescence, 48 h; AID 686971, 2013; Potency, µM (doses to about 46.1 µM), for inactives: at the top dose activity, negative = toxicity, hits mostly cytotoxic;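 note: potency is the fitted concentration of half-maximal effect; 0% = DMSO wells and -100% = cell-free medium wells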
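Viability of IDH1-knockdown HT-1080 fibrosarcoma cells was assessed by CellTiter-Glo after 48 h at 37 °C with titrated compound; concentration-effect curves were classified by fit quality and response size.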
* marks the source's active call; other numbers are inactive results; ? = inconclusive; nt = not tested or not shown; [ ] = remark or other dose. An excerpt weighted towards active compounds, which were near 19% of everything screened. Unless noted, calls come from the whole dose curve; as a rule, active = well fitted curve in the direction sought with a large enough effect; inconclusive = small, poorly fitted or top-dose-only effect, or another doubt; inactive = no such curve, though single readings can be large; an effect the other way counts as inactive or inconclusive. Unless noted, % is set by controls: 0 for no effect and ±100 for the full control effect.

SMILES | TDP1 cell CPT | TDP1 cell noCPT | HT1080-NT tox | IL-1B inflam inh | ELG1 repair inh | HT1080 IDH1KD tx
c1ccc(CSc2ncnc3sccc23)cc1 | 3.1% | 10.7% | 9.7% | 0.0 | ? | 11.2%
Cc1ccc(SCCN2CCC(O)CCC2=O)cc1 (configuration not stated) | -2.6% | -3.7% | -2.1% | 11.1 | 26.4% | 6.4%
COc1ccc(NC(=O)C(c2ccc(C)cc2)N(C)C(=O)c2cnccn2)cc1 (configuration not stated) | -6.0% | -9.5% | ? | -7.4 | 4.0% | 16.3%
O=C(NCc1ccc(F)cc1)c1cc2c(=O)n3ccccc3nc2s1 | ? | -20.8% | nt | nt | nt | nt
COc1ccc(Cl)cc1CC1(C)C(=O)Nc2ccc(-c3ccccc3OC)cc21 (configuration not stated) | 20.6µM* | 11.6µM* | ? | -10.4 | nt | ?
CC1(C(=O)NCc2ccccc2)CN(S(C)(=O)=O)CC(=O)N1CCc1c[nH]c2ccccc12 (configuration not stated) | 13µM* | 7.3% | -15.1% | 10.2 | nt | -0.5%
O=C(NCC(c1ccc2c(c1)OCO2)N1CCN(c2ccccc2)CC1)c1ccc(F)c(F)c1 (configuration not stated) | 5.17µM* | 2.31µM* | nt | nt | nt | nt
Cc1ccccc1OCC(=O)OCC(=O)Nc1cc(S(=O)(=O)N2CCCCC2)ccc1Cl | -0.4% | -16.2% | -0.9% | 8.6 | 8.5% | -2.9%
CCCCC(=O)NCCNc1nc2c(c(=O)n(C)c(=O)n2C)n1Cc1ccc(F)cc1 | -17.3% | ? | -17.0% | 2.4 | ? | -5.7%
COCCNC(=O)c1cc2c(c(-c3cccc(-c4cccc(OC)c4)c3)n1)[C@H](CCO)N(S(=O)C(C)(C)C)C2 (some centres not stated) | ? | ? | -3.0% | -20.4 | nt | 0.6%
Cc1ccc(/C=C2\SC(=S)N(CCCC(=O)Nc3cccc(C(=O)O)c3)C2=O)cc1 | 1.2% | 9.4% | 0.8% | 11.0 | 7.5% | 1.9%
Cc1ccc(C(=O)c2c(C)oc3c2C(=O)C(=O)c2ccccc2-3)cc1 | 2.06µM* | 2.59µM* | ? | -121.0* | ? | ?
Nc1ncnc2c1ncn2[C@@H]1O[C@H](C(=O)N2CCN(c3ccc(Cl)cn3)CC2)[C@@H](O)[C@H]1O | -25.6% | 20.6µM* | ? | 2.0 | nt | ?
O=c1cc(CSc2nc(NCc3ccccc3)c3ccccc3n2)nc2ccc(Cl)cn12 | 16.4µM* | 11.6µM* | 4.4% | 10.6 | ? | 4.2%
CC[C@H](C)Cc1cn([C@@H](CCCCNC(=O)OC(C)(C)C)C(=O)NCCCCCCCCCCC(=O)N2CCN(C(=O)OC(C)(C)C)CC2)nn1 | ? | 16.4µM* | -1.6% | 6.9 | ? | -2.5%
CCS(=O)(=O)c1ccc2oc(SCC(=O)NC(C)C3CC4CCC3C4)nc2c1 (configuration not stated) | ? | 16.4µM* | -1.7% | 0.3 | ? | -6.9%[9.24 µM]
CNC(=S)/N=C(\Nc1ccc(C)cc1)c1ccccc1 | 8.5% | ? | 1.0% | nt | ? | 16.5%
CN(Cc1ccccc1)C(=O)c1ccc([N+](=O)[O-])o1 | 23.1µM* | ? | -10.4% | ? | -10.7% | 0.5%
CCN(CC)C(=O)[C@H]1C[C@H](CC(=O)NCc2cccc(C(F)(F)F)c2)C(=O)N2CCc3c([nH]c4cc(-c5ccco5)ccc34)[C@]12C | ? | ? | ? | -58.0* | ? | ?
CCc1nn(CC(=O)NCc2ccco2)c(=O)c2cc3c(OC)cccc3n12 | -18.0% | -3.1% | nt | nt | nt | nt
CC(=O)c1cccc(NC(=O)COC(=O)c2ccccc2OCc2cccc(Br)c2)c1 | -21.4% | -22.3% | -4.9% | nt | nt | 2.4%
CCOC(=O)c1ccc(N2C(=O)c3[nH]nc(-c4ccc(C)cc4)c3C2c2ccc(O)c(OCC)c2)cc1 (configuration not stated) | 18.4µM* | 23.1µM* | nt | nt | nt | nt
COc1ccccc1C(=O)Nc1sc(Nc2ccccc2)nc1C(N)=O | 11.6µM* | 6.51µM* | nt | nt | nt | nt
CCOc1ccc(NC(=O)CSc2nc3c([nH]c4ccccc43)c(=O)n2C)cc1 | -3.7% | -12.8% | -4.1% | 13.6 | 4.4% | -2.9%
O=C(c1cccs1)N1CCc2c([nH]c3ccccc23)C1c1ccccn1 (configuration not stated) | -17.0% | 7.9% | -1.2% | ? | -10.2% | -9.5%
SMILES | TDP1 cell CPT | TDP1 cell noCPT | HT1080-NT tox | IL-1B inflam inh | ELG1 repair inh | HT1080 IDH1KD tx
S=C(NCCc1ccccc1)Nc1ccccn1 | 6.51µM* | 18.4µM* | 3.0% | 0.0 | ? | -1.3%
CCS(=O)(=O)c1ccc2oc(Nc3ccc(C(C)(C)C)cc3)nc2c1 | 16.4µM* | 14.6µM* | -13.6% | 14.8 | -2.3% | -14.6%
COc1ccc(CN2CCN(C(=O)c3cc(-c4cccnc4)nc4ccc(Cl)cc34)CC2)c(OC)c1OC | ? | 20.6µM* | -23.9% | 6.6 | 9.2µM* | -2.0%
COc1ccccc1C1CN(CCNC(=O)[C@@H]2CSC(=O)N2)Cc2ccccc2O1 (some centres not stated) | -0.9%[9.04 µM] | -16.5% | nt | nt | nt | nt
COC(=O)C1=CN(c2cccc(OCc3ccccc3)c2)C(N)=C(C#N)C1c1cccc(F)c1 (configuration not stated) | 13µM* | 23.1µM* | -2.0% | -4.8 | nt | 0.0%
COc1ccc2[nH]c(=O)c(CN(Cc3cccs3)C(=S)Nc3cccc(C)c3)cc2c1 | 20.6µM* | 13µM* | -2.6% | -8.7 | 5.8µM* | -14.9%
Cc1ccc(S(=O)(=O)N2CCCCCC2)cc1[N+](=O)[O-] | ? | 10.3µM* | 0.0% | -6.7 | -2.2% | 4.4%
O=C(Nc1ccc(Cl)cc1)c1ccc(OCC2CCCO2)cc1 (configuration not stated) | 8.2% | ? | -12.1% | 23.9 | ? | 0.2%
Cc1cccc(C(=O)OCC(=O)c2csc(N3CCCCC3)n2)c1[N+](=O)[O-] | ? | ? | 1.6% | 18.1 | 5.3% | 6.5%
COc1ccc(/C=C/c2nc(C#N)c(N3CCCCCC3)o2)cc1OC | 11.6µM* | 8.2µM* | nt | nt | nt | nt
CNC(=O)CSc1nc2cc(S(=O)(=O)Nc3ccc(OC)cc3)ccc2o1 | -5.9% | -8.4% | -2.8% | 10.7 | nt | 5.1%
CC(C)C(N)c1csc(NC(=O)Nc2ccc(OC(F)(F)F)cc2)n1 (configuration not stated) | ? | 23.1µM* | 8.2µM* | -70.4* | nt | 20.6µM*
CC(Nc1ncnc2ccccc12)c1ccccc1 (configuration not stated) | 1.16µM* | 0.731µM* | ? | -13.6 | -26.5% | -4.6%
COc1ccc(-n2ncc3c(NCCC4=CCCCC4)ncnc32)cc1 | 16.4µM* | ? | nt | nt | nt | nt
